Screening data deposited in PubChem BioAssay by several laboratories.
sEH activator: soluble epoxide hydrolase activators, primary screen, biochemical, human sEH; purified human sEH enzymatic activity, activator screen; activation, % at 2 µM; 0.04% of 91,000 active; in the data active means activation above about 37%
Target sequence (P34913 whole entry, looked up): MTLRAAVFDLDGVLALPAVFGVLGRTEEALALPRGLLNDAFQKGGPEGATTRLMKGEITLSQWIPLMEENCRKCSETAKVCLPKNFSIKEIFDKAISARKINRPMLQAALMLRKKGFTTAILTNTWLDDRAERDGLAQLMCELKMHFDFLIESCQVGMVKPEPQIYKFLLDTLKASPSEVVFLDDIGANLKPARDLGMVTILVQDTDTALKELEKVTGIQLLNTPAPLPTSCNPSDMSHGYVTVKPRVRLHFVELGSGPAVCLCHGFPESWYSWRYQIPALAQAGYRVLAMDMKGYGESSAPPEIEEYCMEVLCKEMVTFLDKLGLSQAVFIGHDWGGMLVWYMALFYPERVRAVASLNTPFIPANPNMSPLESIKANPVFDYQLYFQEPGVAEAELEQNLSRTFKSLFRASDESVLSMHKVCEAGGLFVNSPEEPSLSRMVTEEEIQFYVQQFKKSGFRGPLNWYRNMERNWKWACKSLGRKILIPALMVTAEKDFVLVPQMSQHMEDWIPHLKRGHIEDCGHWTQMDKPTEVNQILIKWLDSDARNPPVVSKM
CYP2C19 inh: blockers of cytochrome P450 2C19 activity – biochemical, luminescence, ADME assay, primary screen. P33261. CYP2C19 Supersomes, luciferin-H EGE luminescence, 30 min. inhibition, % at 5 µM. 21% of 96,000 active;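 active means CYP2C19 inhibition above a set limit at 5 µM in the primary screen, cut at about 50% in these data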;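 further: plate controls were negative control wells for no effect and 2.5 mM tranylcypromine positive control for full effect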
CYP2C19 activ: human CYP2C19 activators, primary screen, biochemical, luminescence. 96,000 tested, under 10 active. Cytochrome P450 2C19 (Homo sapiens), P33261. recombinant CYP2C19, luciferin-H EGE luminescence; stronger effect = higher value; 0 = fully inhibited enzyme, 1 = untreated enzyme. activation factor at 5 µM;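 active means activation factor of at least 2 at 5 µM in the primary screen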;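 further: 0 = wells with 2.5 mM tranylcypromine and 1 = vehicle-only wells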
CYP2C9 activ: human CYP2C9 activators, primary screen, biochemical, luminescence; recombinant CYP2C9, luciferin-H conversion; stronger effect = higher value; factor 1 = untreated enzyme, 0 = blocked; activation factor at 5 µM; 1.4% of 96,000 active;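 active means activation factor of 2 or more for CYP2C9 at a 5 µM dose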;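 further: 0 = sulfaphenazole-blocked wells and 1 = vehicle-only wells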
CYP2C9 inh: blockers of cytochrome P450 2C9 activity – biochemical, luminescence, ADME assay, primary screen; CYP2C9 Supersomes, luciferin-H conversion; AID 777, 2007; inhibition, % at 5 µM; 20% of 96,000 active; P11712;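 active means blocking of liver enzyme CYP2C9 beyond about 50% at 5 µM, limit read from the data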
sEH inhibitor: soluble epoxide hydrolase inhibitors, primary screen, biochemical, human sEH | inhibition, % at 2 µM | Bifunctional epoxide hydrolase 2 (Homo sapiens), P34913 | recombinant human sEH enzymatic activity assay | 0.34% of 91,000 active; in the data active means inhibition above about 80%
* hit, by the source's call; . = no result shown. Shown are actives, neighbours in structure and some others; about 27% of the full set was active somewhere.

SMILES | sEH activator | CYP2C19 inh | CYP2C19 activ | CYP2C9 activ | CYP2C9 inh | sEH inhibitor
O=C(c1cccs1)N1CCc2ccccc21 | 13.8 | 14.8 | 0.9 | 1 | -4.3 | -11.9
O=C1C(=O)N(Cc2cccnc2)C(c2ccccn2)/C1=C(/O)c1ccc(Br)cc1 (stereo not drawn) | . | -0.7 | 1 | 0.1 | 86.0* | .
O=C1c2ccccc2C(=O)N1Cc1nc(-c2ccncc2)no1 | . | 92.2* | 0.1 | 0.2 | 84.1* | .
CN(CCNS(=O)(=O)c1ccc2c(c1)oc(=O)n2C)Cc1ccccc1 | . | 26.3 | 0.7 | 1.2 | -22.4 | .
CCOC(=O)c1[nH]c2ccc(C)cc2c1N=CN(CC)CC | . | 0.7 | 1 | 1 | -1.7 | .
COc1ccc(C(c2nnnn2CCc2ccccc2)N2CCN(C3CCCC3)CC2)cc1 (stereo not drawn) | 10.4 | -18.0 | 1.2 | 1.1 | -6.7 | -8.1
O=C(NCCCN1CCN(c2ccc(F)cc2)CC1)c1cccc(N2CCCC2=O)c1 | -0.9 | 80.2* | 0.2 | 0.7 | 28.5 | -1.6
Cc1ccc2nc(C3CCN(C(=O)c4ccco4)CC3)[nH]c2c1 | -11.2 | 6.2 | 0.9 | 0.7 | 26.3 | 12.4
CC1(c2ccccc2)NC(=O)N(CCN2C(=O)c3ccccc3C2=O)C1=O (stereo not drawn) | -9.3 | 96.1* | 0 | 0.3 | 66.7* | 9.8
CCOc1ccc(Br)cc1/C=N/NC(=O)c1ccncc1 | -8.7 | 90.7* | 0.1 | 0.2 | 83.0* | 10.8
Cc1cccc(NS(=O)(=O)c2ccc(Oc3ccccc3)cc2)n1 | 11.9 | 83.0* | 0.2 | 0.7 | 31.0 | -6.2
Cc1ccc(C)c(OCC(=O)Nc2nonc2NC(=O)COc2cc(C)ccc2C)c1 | -4.5 | 15.0 | 0.8 | 0.2 | 76.7* | 4.1
Cc1cc(N2CCCCC2)nc(SCc2ccc(C#N)cc2)n1 | -14.1 | 48.8 | 0.5 | 0.4 | 63.2* | 13.6
CCOc1ccc2nc(SCC(=O)NC3CCS(=O)(=O)C3)[nH]c2c1 (stereo not drawn) | 3.0 | 0.2 | 1 | 1 | -1.8 | -2.2
CCOc1ccc(N(CC(=O)Nc2nccs2)S(=O)(=O)c2c(C)noc2C)cc1 | 1.4 | 70.6* | 0.3 | 0.4 | 64.0* | 0.9
CCOC(=O)c1c(NC(=O)c2ccoc2C)sc(C)c1C | 1.0 | -12.7 | 1.1 | 1.4 | -35.4 | 0.9
Cc1onc(-c2ccccc2)c1C(=O)N1CCc2ccccc21 | 3.1 | 90.3* | 0.1 | 0.6 | 40.8 | -2.8
COc1cccc2c(=O)c(C(=O)O)c[nH]c12 | -4.5 | -17.1 | 1.2 | 0.7 | 33.2 | 2.9
CCn1c(COc2ccc(=O)n(-c3ccccc3)n2)nnc1SCc1cccc(OC)c1 | -4.8 | 16.7 | 0.8 | 0.5 | 53.0* | 3.6
Nc1ccc(-c2nc3c(Cl)c(N)ccc3[nH]2)cc1 | 0.7 | -6.1 | 1.1 | 1 | -2.5 | -0.5
c1cncc(-c2noc(-c3ccco3)n2)c1 | -2.4 | 23.5 | 0.8 | 0.9 | 6.3 | 1.8
Cc1ccc(NC2SC(=O)N(Cc3cccc(C(=O)O)c3)C2=O)cc1 (stereo not drawn) | 13.8 | 4.2 | 1 | 0.9 | 13.4 | -10.4
CCOc1ncccc1C(=O)NCC1COc2ccccc2O1 (stereo not drawn) | -8.3 | 87.7* | 0.1 | 0.1 | 88.4* | 7.8
Cc1nn(C(=O)N2CCOCC2)c(C)c1CN1C(=O)c2ccccc2C1=O | 0.5 | . | . | . | . | 0.7
CC(C)(C)C(=O)C(Oc1cccc2nonc12)n1cncn1 (stereo not drawn) | 2.3 | 12.0 | 0.9 | 1 | -2.9 | -4.6
SMILES | sEH activator | CYP2C19 inh | CYP2C19 activ | CYP2C9 activ | CYP2C9 inh | sEH inhibitor
Cc1occc1C(=O)NC1CCCc2ccccc21 (stereo not drawn) | 4.9 | 70.9* | 0.3 | 0.5 | 47.1 | -8.6
O=C(CSc1nnc(-c2ccc(F)cc2)o1)Nc1ccccc1N1CCOCC1 | 4.0 | . | . | . | . | 1.7
CCOc1ccccc1N(C)C(=O)C1CCN(S(=O)(=O)c2cccc3nonc23)CC1 | 2.9 | 84.9* | 0.2 | 0.1 | 94.1* | -0.1
CC(C)Oc1ccc(/C=N/NC(=O)C(CSCc2ccccc2)NC(=O)c2ccc([N+](=O)[O-])cc2)cc1 (stereo not drawn) | -1.8 | . | . | . | . | 4.5
Cc1ccc(OCCn2c(=O)sc3ccccc32)cc1 | -3.1 | . | . | . | . | 3.6
Cn1cccc1P(=O)(c1cccn1C)c1cccn1C | 6.0 | -7.8 | 1.1 | 1.1 | -14.8 | -6.5
N#CC1=C2SCN(Cc3ccccc3)CN2C(=O)CC1c1ccc2c(c1)OCO2 (stereo not drawn) | -5.3 | 53.7* | 0.5 | 0.4 | 58.8* | 0.0
O=C(CSc1nnc(-c2ccco2)n1Cc1ccccc1)c1ccccc1 | 3.1 | 93.2* | 0.1 | 0.1 | 86.9* | -3.7
COC(=O)c1ccc(NC(=O)c2cc3sccc3n2C)cc1 | 0.3 | 20.4 | 0.8 | 1 | -1.0 | 1.3
CC(NC(=O)COc1ccc(Br)cc1)C(=O)O (stereo not drawn) | -5.2 | 13.9 | 0.9 | 0.9 | 14.3 | 3.3
CN(NC(=O)c1ccc(Cl)cc1)c1nc(-c2ccccc2)nnc1C(F)(F)F | 3.9 | 26.3 | 0.7 | 0.9 | 14.2 | -6.5
COc1ccc(C(C)=O)cc1COc1ccc(-n2cnnn2)cc1 | 1.6 | 99.1* | 0 | 0.1 | 93.4* | -1.8
CC(=O)c1c(C)[nH]c(C(=O)N2CCN(c3ncccn3)CC2)c1C | 4.8 | 96.2* | 0 | 0.4 | 64.0* | -4.2
Brc1ccccc1CN1CCC(N2CCCCC2)CC1 | 11.9 | 5.0 | 0.9 | 1.1 | -6.1 | -14.4
O=c1nc2ccccc2c(NS(=O)(=O)c2ccc(Cl)cc2)n1-c1ccccc1 | 16.1 | 9.9 | 0.9 | 0.9 | 5.0 | -12.8
C/C(N)=C(/C#N)C(=O)COC(=O)CC12CC3CC(CC(C3)C1)C2 | 3.8 | 77.5* | 0.2 | 0.2 | 80.9* | -2.3
CCOC(=O)c1cccc(NC(=O)CN2C(=O)C3C4C=CC(C4)C3C2=O)c1 (stereo not drawn) | -30.1 | 18.0 | 0.8 | 0.5 | 47.8 | 28.5
O=C(CSc1nnc(CNC(=O)c2cccs2)o1)NC1CCCC1 | 1.2 | . | . | . | . | 1.8
Cc1cccc(C2CC(c3ccc(Cl)cc3)Nc3nc(N)nn32)c1 (stereo not drawn) | -4.2 | 16.0 | 0.8 | 0.7 | 30.0 | 4.1
C=CCn1c(SCC(=O)NC(=O)NCCC)nnc1C1CCCCC1 | 13.7 | 58.2* | 0.4 | 0.3 | 66.4* | -14.1
CC(C)CCOc1ccc(C(=O)NCCC(=O)N2CCOCC2)cc1 | 1.7 | -3.6 | 1 | 0.9 | 7.2 | 0.5
COc1cc(OC)nc(Oc2ccccc2C(=O)Oc2ccc(F)cc2Cl)n1 | -9.7 | 32.9 | 0.7 | 0.6 | 42.4 | 14.8
C=CCSc1nc(C)cc(/C=C\c2ccccc2)c1C#N | -8.6 | 7.1 | 0.9 | 2.2* | -116.7 | 10.7
Cc1c(CN(C)C(=O)c2sc3cc(Cl)ccc3c2Cl)cnn1C | -5.7 | 92.6* | 0.1 | 1.3 | -34.1 | 5.6
